From PubChem BioAssay (NCI)
Compounds without any hit were thinned out: in the full panel of roughly 83,000, 20% have a hit.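 The test compound was applied at a single concentration to cells in 96-well plates for 48 hours, and percent growth was recorded.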 Values without a mark were called inactive. Active and inactive are the calls of the source. Rule for the calls: active = growth percent below 10; inactive = the rest.

What follows are compounds tested on K-562 leukemia (assay: NCI-60 one-dose screen, 48 h (100 = growth as untreated, 0 = no growth, -100 = all killed)). Conditions: 10 µM unless noted.
For `COc1ccc(Nc2nc(SC)nc(-c3cccc([N+](=O)[O-])c3)c2C#N)cc1`, the growth was 93.6%.
Work on `CCOC(=O)c1sc2nc(-c3cccc(O)c3)nc(N3CCOCC3)c2c1C` yielded a growth of 60.5%.
`O=C1/C(=C/c2ccccc2)SC(=S)N1CCc1ccc(O)cc1` showed a growth of 90.9%.
In the case of `OCC(O)c1nc2ccc3[nH]ncc3c2c2c1CCCC2` (stereo not given), the growth is reported as 37.2%.
In the case of `CC[C@@H]1O[C@H](O[C@@H](c2cnc[nH]2)[C@H](NC(=O)c2nc([C@H](CC(N)=O)NC[C@@H](N)C(N)=O)nc(N)c2C)C(=O)N[C@H](C)[C@H](O)[C@H](C)C(=O)N[C@@H](C(=O)NCCc2nc(-c3nc(C(=O)NCCCCN=C(N)N)cs3)cs2)[C@@H](C)O)[C@H](O[C@@H]2O[C@H](CO)[C@H](O)[C@H](OC(N)=O)[C@@H]2O)[C@H](C)[C@@H]1C`, the growth is reported as 82%.
In the case of `COc1cc2c(cc1-c1c(C)noc1C)ncc1nc(C3CCC(F)(F)CC3)n([C@H](C)COC(F)F)c12`, the growth is reported as 30.5%.
`O=S(=O)(Nc1ccc(Br)c(Cl)c1)c1ccc(-c2cnc(C3CC3)o2)cc1` gave a growth of 10.2%.
Compound `Cc1nn(-c2cc(=O)[nH]c3ccc(Cl)cc23)c(N)c1C#N` has a growth of 113%.
`CCOc1nc(-c2ccccc2)cc2c(O)c(C(=O)N/N=C/c3ccc(O)cc3O)[nH]c(=O)c12` gave a growth of 31.5%.
Compound `O=C(O)c1ccc(NC(=O)c2ccc(-c3cccc([N+](=O)[O-])c3)o2)cc1` has a growth of 107%.
For `Cc1ccc(NS(=O)(=O)c2ccc(-c3cnc(C4CC4)o3)cc2)cc1C`, the growth was 9.36% (active).
In the case of `CC(C)CC1C(=O)N2CCC[C@H]2C2(O)O[C@](NC(=O)C3C=C4c5cccc6[nH]c(Br)c(c56)C[C@H]4N(C)C3)(C(C)C)C(=O)N12` (stereo not given in full), the growth is reported as 34.5%.
`C=CC(=O)Nc1cccc(-c2nc(SC)nc(NCCN3CCOCC3)c2C#N)c1` gave a growth of 87.7%.
Compound `CC(C)c1c(C(=O)c2ccccc2)c(-c2ccccc2)c(-c2ccc(F)cc2)n1CC[C@@H](O)C[C@@H](O)CC(=O)O` has a growth of 71.3%.
`O=S(=O)(Nc1ccc(NS(=O)(=O)c2ccccc2)c(Cl)c1)c1ccccc1` was tested, and the growth was 95.4%.
With `O=C(N=Nc1c(O)[nH]c2ccccc12)c1cc(-c2ccccc2)on1` the growth was 104%.
In the case of `O=C1NC(=S)NC(=O)C1CC(=O)n1c(-c2ccccc2)nc2ccccc21`, the growth is reported as 98.6%.
For `Cn1c(O)c(N=NC(=O)c2cc(-c3ccccc3)on2)c2ccccc21`, the growth was 116%.
In the case of `CN1CCN(Cc2ccc(NC(=O)c3cncc(C#Cc4cncn5ccnc45)c3)cc2C(F)(F)F)CC1`, the growth is reported as 4.35% (active).

The compounds below were run on MALME-3M melanoma in the same assay as above. Conditions: 10 µM unless noted.
`c1csc(C2=NN3C(C2)c2ccccc2OC3c2ccncc2)c1` (stereo not given) showed a growth of 86.9%.
`CC1=CC(C)(C)Nc2ccc(Cc3ccc4c(c3)C(C)=CC(C)(C)N4)cc21` was tested, and the growth was 87.2%.
For `CCCCn1c(-c2ccc(C(=O)O/N=C(\N)c3ccc4ccccc4c3)cc2)nc(-c2ccccc2)c1-c1ccccc1`, the growth was 93.4%.
With `O=C(Nc1ccc(Cl)cc1)c1cc2cc(F)ccc2cc1O` the growth was -3.12% (active).
Work on `Cn1cc(-c2nonc2-c2cn(C)c3ccc(F)cc23)c2cc(F)ccc21` yielded a growth of 49.5%.
For `CCN(CC)S(=O)(=O)c1ccc(OC)c(NC(=O)c2[nH]c(C)c3c2CCCCC3=O)c1`, the growth was 60.6%.
`COc1cccc(-c2nc3sccn3c2-c2ccnc(NCCCNS(=O)(=O)c3cccc(F)c3)c2)c1` gave a growth of 28.1%.
For `COc1cc(/C=C/c2cc(/C=C/c3ccc(O)c(OC)c3)n(-c3c(C)cccc3C)c(=O)n2)ccc1O`, the growth was -14% (active).
`COc1cccc(-c2nc(SCC(=O)Nc3ccc(C(=O)/C=C/c4ccc(OC)c(OC)c4)cc3)[nH]c(=O)c2C#N)c1` showed a growth of 97.4%.
In the case of `Cc1cc(C)c2nc3nc(C)cc(C)c3c(N)c2c1`, the growth is reported as 24%.
`FC(F)(F)c1ccc(-c2cn3nc(-c4c[nH]c5ccc(Br)cc45)sc3n2)cc1` gave a growth of 90.4%.
Compound `CC(=O)O[C@H]1[C@@H]2OC(=O)C(CSc3ccccc3)[C@@H]2C[C@H]2O[C@]2(C)CC/C=C(\C)CCC[C@@H]1C` (stereo not given in full) has a growth of 87.2%.
In the case of `Cc1cc(C)nc(SC2=C(Nc3ccc(O)cc3)C(=O)N(Cc3ccccc3)C2=O)n1`, the growth is reported as 102% [40 µM].
Work on `COc1ccc(Nc2nc(SC)nc(-c3cccc([N+](=O)[O-])c3)c2C#N)cc1` yielded a growth of 61.7%.
Compound `CN(C)[C@@H]1C(=O)C(C(=O)NCc2nc3[nH]cnc(=S)c3[nH]2)=C(O)[C@@]2(O)C(=O)C3=C(O)c4c(O)cccc4[C@@](C)(O)[C@H]3C[C@@H]12` has a growth of 69.4%.
`CCOC(=O)c1sc2nc(-c3cccc(O)c3)nc(N3CCOCC3)c2c1C` gave a growth of 62.7%.
In the case of `O=C1/C(=C/c2ccccc2)SC(=S)N1CCc1ccc(O)cc1`, the growth is reported as 92.2%.
Work on `OCC(O)c1nc2ccc3[nH]ncc3c2c2c1CCCC2` (stereo not given) yielded a growth of 19%.
Compound `CC[C@@H]1O[C@H](O[C@@H](c2cnc[nH]2)[C@H](NC(=O)c2nc([C@H](CC(N)=O)NC[C@@H](N)C(N)=O)nc(N)c2C)C(=O)N[C@H](C)[C@H](O)[C@H](C)C(=O)N[C@@H](C(=O)NCCc2nc(-c3nc(C(=O)NCCCCN=C(N)N)cs3)cs2)[C@@H](C)O)[C@H](O[C@@H]2O[C@H](CO)[C@H](O)[C@H](OC(N)=O)[C@@H]2O)[C@H](C)[C@@H]1C` has a growth of 45%.
For `COc1cc2c(cc1-c1c(C)noc1C)ncc1nc(C3CCC(F)(F)CC3)n([C@H](C)COC(F)F)c12`, the growth was 67.5%.
Work on `O=C1c2c(O)cc(O)cc2-c2c(-c3ccc(O)cc3)oc3cc(O)cc1c23` yielded a growth of 54.7%.
`CCN1CCN(c2nc(NCCNc3ccnc4cc(Cl)ccc34)c3ccccc3n2)CC1` was tested, and the growth was -78% (active).
`O=S(=O)(Nc1ccc(Br)c(Cl)c1)c1ccc(-c2cnc(C3CC3)o2)cc1` showed a growth of 30.9%.
In the case of `Cc1nn(-c2cc(=O)[nH]c3ccc(Cl)cc23)c(N)c1C#N`, the growth is reported as 105%.
With `Clc1ccc2c(NCCCCNc3nc(N4CCOCC4)nc4ccccc34)ccnc2c1` the growth was -58.7% (active).
In the case of `O=C(O)c1ccc(NC(=O)c2ccc(-c3cccc([N+](=O)[O-])c3)o2)cc1`, the growth is reported as 86.4%.
With `Cc1ccc(NS(=O)(=O)c2ccc(-c3cnc(C4CC4)o3)cc2)cc1C` the growth was 42.6%.
Work on `O=c1ccccc(-c2ccc(-c3ccco3)cc2)c1O` yielded a growth of 15.1%.
`CC(C)CC1C(=O)N2CCC[C@H]2C2(O)O[C@](NC(=O)C3C=C4c5cccc6[nH]c(Br)c(c56)C[C@H]4N(C)C3)(C(C)C)C(=O)N12` (stereo not given in full) was tested, and the growth was 74.7%.
`C=CC(=O)Nc1cccc(-c2nc(SC)nc(NCCN3CCOCC3)c2C#N)c1` gave a growth of 89.6%.
`CC(C)c1c(C(=O)c2ccccc2)c(-c2ccccc2)c(-c2ccc(F)cc2)n1CC[C@@H](O)C[C@@H](O)CC(=O)O` showed a growth of 85.2%.
Work on `O=S(=O)(Nc1ccc(NS(=O)(=O)c2ccccc2)c(Cl)c1)c1ccccc1` yielded a growth of 103%.
Compound `O=C(N=Nc1c(O)[nH]c2ccccc12)c1cc(-c2ccccc2)on1` has a growth of 100%.
In the case of `O=C1NC(=S)NC(=O)C1CC(=O)n1c(-c2ccccc2)nc2ccccc21`, the growth is reported as 93%.
`Cn1c(O)c(N=NC(=O)c2cc(-c3ccccc3)on2)c2ccccc21` was tested, and the growth was 88.7%.
`CN1CCN(Cc2ccc(NC(=O)c3cncc(C#Cc4cncn5ccnc45)c3)cc2C(F)(F)F)CC1` was tested, and the growth was 2.25% (active).
